Our source for the activation factor values is PubChem BioAssay AID1016 (Sanford-Burnham Center for Chemical Genomics, 2008).

Hit rate of the full screen: of about 200,000 compounds, about 330 (0.17%) were called active.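 Rule for the calls: active = activation factor of 2 or more at 20 µM, a signal rise over negative controls twice the positive control's; inactive = the rest.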 What follows is part of a selection rich in actives, with near analogues and random picks from the rest.

This test deals with alkaline phosphatase, intestinal [Bos taurus]. In words: bovine intestinal alkaline phosphatase activators, primary screen, biochemical, bovine IAP, CDP-star luminescence (AID 1016). The following applies: purified bovine IAP, 30 min, at 20 µM, hits give high values, fold of DMSO-control signal, blank-subtracted.
With `Cc1ccc(NC(=O)NC2CCCCC2)cc1S(=O)(=O)N1CCOCC1`, the activation factor is 1.2 (inactive).

Take `O=C(Nc1nnc(C2CC2)s1)C1=NN(C2CCS(=O)(=O)C2)C(=O)CC1` (stereo not drawn): the activation factor is 1 (inactive). With `COc1ccccc1NC1=NC2(CCCC2)N=C(N)N1`, the activation factor is 0.9 (inactive). For `Cc1cc(C)c(NC(=S)N2CCCC2C(=O)O)c(C)c1` (stereo not drawn) the value was 0.7 (inactive). For `COCCCNC(=O)Cn1cc(/C=C(\C#N)C(=O)N2CCN(c3ccccc3)CC2)c2ccccc21` the value was 1 (inactive). Next, `CCn1cc(/C=C2/SC(=S)NC2=O)c(C)n1`: 1.1 (inactive); `O=C(NCc1cccs1)c1ccc(Br)o1`: 1 (inactive); `CCCCCCCCc1c(O)nc(-n2[nH]c(C)c(CCO)c2=O)[nH]c1=O`: 1.2 (inactive). On to `Cc1ccc2[nH]c(=O)c(CN3CCCCC3)c(-c3ccccc3)c2c1`, for which the activation factor is 1.1 (inactive). Next, `O=C(CN1C(=O)/C(=C/c2ccccc2F)Sc2ccccc21)NCc1cccnc1`: 1.1 (inactive); `Cc1cccc(C)c1NC(=O)C1CCCN1C(=O)OC(C)(C)C` (stereo not drawn): 0.8 (inactive); `COCc1c(N)c(C)nc(Cl)c1C#N`: 1.1 (inactive).

As for `Fc1ccc(CNCc2ccc(Br)cc2)cc1`, the activation factor was 0.9 (inactive). For `CCN(CC)CCCSc1nc2ccccc2s1` the value was 1.1 (inactive); for `COc1ccc(NC(=O)CN2CCN(S(=O)(=O)c3ccc(F)cc3)CC2)cc1Cl`, 0.9 (inactive).

In the case of `COc1cc(C(O)c2nc3ccccc3n2C)cc(OC)c1OC` (stereo not drawn), the activation factor is 1 (inactive). For the compound `CCS(=O)(=O)N1Cc2ccccc2CC1C(=O)Nc1nc2ccc(F)cc2s1` (stereo not drawn), the activation factor was 1 (inactive). Regarding `CCN(CC)S(=O)(=O)c1ccc(OC(C)C)c(N)c1`, the activation factor was 1 (inactive).

In the case of `Cc1ccc(NC(=O)NC(=O)N(C2CCCCC2)S(=O)(=O)c2ccccc2)cc1`, the activation factor is 1.1 (inactive).

As for `COc1ccc(CCNc2cc(C)nc3c(-c4ccc(Cl)cc4)c(C)nn23)cc1OC`, the activation factor is 0.9 (inactive). Consider `CC1=CC=CC2=N/C(=N\S(=O)(=O)c3ccc(F)cc3F)c3ccccc3CN12`, for which the activation factor is 0.9 (inactive).

`CC(=O)Nc1ccc(NC(=O)CSCc2cnn(-c3ccccc3)c2-n2cccc2)cc1`: the activation factor was 0.6 (inactive). Next, `CC(C)Nc1nnc(SCC(=O)/C=C2\N(C)c3ccccc3C2(C)C)s1`: 1.1 (inactive); `COc1ccc(N2CCN(C(=O)COc3ccc4c(C)cc(=O)oc4c3)CC2)cc1`: 1.1 (inactive). For `CCc1cc(-c2n[nH]c(=S)n2CC(C)C)cs1` the value was 1 (inactive); for `CN(C)S(=O)(=O)c1cc(NC(=O)CN2C(=O)NC3(CCCc4ccccc43)C2=O)ccc1Cl` (stereo not drawn), 1 (inactive).

`CCOc1cc(NC(=S)NCc2ccco2)c(OCC)cc1NC(=O)c1ccco1`: the activation factor was 1 (inactive).

Consider `NC(=O)C1CCN(C(=O)COc2cccc3cccnc23)CC1`, for which the activation factor was 1 (inactive).
